Screening data as filed in PubChem.
Compounds with a hit are over-represented: about 3.2% of the library has one in this group of screens.
SKN-1 block: inhibitors of C. elegans SKN-1; C. elegans VP596 Pgst-4::GFP/RFP ratio, acrylamide-induced, 24 h; inhibition, % at 21.8 µM; 360,000 tested, 0.49% active; AID 624304;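 active = interference check ratio from 0.5 to 1.5 plus GFP to RFP signal ratio inhibition reaching or exceeding a fixed threshold, cut at about 30% in these data, passing the limit was not always enough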
MEKK2wt PB1 HTS: raises or lowers MEK5 binding to wildtype human MEKK2 PB1 domain. binding response (% of control), % at 10 µM. bead flow cytometry, Alexa488-MEK5 binding to MEKK2 WT; actives lie on both sides. AID 1531. 290,000 tested, 1.1% active. Q9Y2U5; in the data active = binding response below about 67% or above about 130%
MEKK2mut PB1 HTS: signal of MEK5 binding to mutant human MEKK2 PB1 domain; bead flow cytometry, Alexa488-MEK5 binding to MEKK2 mutant; percent response, % at 10 µM; 290,000 tested, 0.35% active; in the data active = percent response above about 24%, passing the limit was not always enough
CendR NRP1 mod: alters CendR peptide binding to human NRP-1. inhibition, % at 25 µM. O14786. FAM-RPARPAR peptide binding to NRP-1, fluorescence polarization. 360,000 tested, 0.85% active;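 active = inhibition or corrected inhibition above about 18%, plus a signal ratio from 0.5 to 1.5, limit read from the data, passing the limit was not always enough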
MEKK3 PB1 HTS: raises or lowers MEK5 binding to the human MEKK3 PB1 domain; bead-based flow cytometry, Alexa488-MEK5 binding to MEKK3; actives lie on both sides; 0 = blocked by unlabeled MEK5, 100 = vehicle; AID 1529; 290,000 tested, 1.4% active; binding response (% of control), % at 10 µM;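 active = binding response more than 3 SD above or below the average of its plate-row segment, actives on both sides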;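 note: Alexa488 bead fluorescence after subtracting the streptavidin-only scavenger bead signal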
MEKK2wt confirm: raises or lowers MEK5 binding to wildtype human MEKK2, retest; bead flow cytometry, Alexa488-MEK5 binding to MEKK2 WT; actives lie on both sides; 5,900 tested, 2.4% active; binding response (% of control), % at 10 µM; shares compounds with MEKK3 PB1 HTS; in the data active = binding response below about 16% or above about 210%; inactive = in between
MEKK2mut-MEK5: signal of MEK5 binding to mutant human MEKK2, retest; shares compounds with MEKK3 PB1 HTS; bead flow cytometry, Alexa488-MEK5 binding to MEKK2 mutant; percent response, % at 10 µM; 5,900 tested, 2% active; in the data active = percent response mostly above about 71%, no sharp cut-off; inactive = mostly below about 38%;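 note: higher means compound restores mutant binding toward wildtype level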
MEKK3-MEK5 inh: confirmation of inhibitors of MEK5 binding to human MEKK3; shares compounds with MEKK3 PB1 HTS; bead flow cytometry, Alexa488-MEK5 binding to MEKK3; stronger effect = lower value; binding response (% of control), % at 10 µM; 5,900 tested, 1.8% active;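 active = binding response below 72% of control, or above a set upper limit, though filed actives all read lower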;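 note: 100% = DMSO only wells and 0% = binding blocked by excess unlabeled MEK5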
Active calls of the source: *; nt = no result given; [ ] = another dose, or the depositor's remark.

SMILES | SKN-1 block | MEKK2wt PB1 HTS | MEKK2mut PB1 HTS | CendR NRP1 mod | MEKK3 PB1 HTS | MEKK2wt confirm | MEKK2mut-MEK5 | MEKK3-MEK5 inh
Cc1ccc(NC(=O)c2ccncc2)cc1[N+](=O)[O-] | -2 | 105 | 0 | 4 | 152* | 104 | 6 | 107
CCN(CC)CCN(C(=O)c1ccc2c(c1)CCCC2)c1nc2c(C)cccc2s1 | 7 | 158* | 29* | 2 | 111 | 107 | 1 | 102
Cc1ccc(C)c(NC(=O)c2ccc(S(=O)(=O)C(F)F)cc2)c1 | 10 | 109 | 1 | 1 | 132* | 99 | -3 | 101
CNC(=O)CSc1nnc(-c2ccco2)n1-c1cccc(C)c1C | -5 | 98 | 0 | 8 | 100 | nt | nt | nt
O=C1c2ccccc2N2C(=O)c3ccccc3[C@H]2N1c1ccccc1 | 6 | 105 | 16 | 11 | 107 | nt | nt | nt
Cc1ccc2c(c1)[nH]c1c(N3CCN(Cc4ccccc4)CC3)ncnc12 | 16 | 158* | 18 | 8 | 109 | 119 | 13 | 106
O=C(NCc1nc(-c2ccccc2)no1)c1cccs1 | 13 | -4.0*[inhibitor] | -39 | -9 | 0.0*[inhibitor] | 95 | 0 | 99
COc1ccc(C(=O)Nc2ccc(-c3n[nH]c(=S)o3)cc2)cc1 | -8 | 101 | -5 | 4 | 100 | nt | nt | nt
COc1ccc(NC(=S)NNC(=O)c2ccco2)c(OC)c1 | -3 | 106 | 6 | -1 | 100 | nt | nt | nt
CC(N=c1ccccn1C(=O)Nc1ccc(F)cc1)c1ccco1 (stereo not drawn) | 6 | -4.0*[inhibitor] | -39 | 0 | 0.0*[inhibitor] | 95 | -18 | 95
COc1ccccc1N(CC(=O)N1CCCCC1C)S(=O)(=O)c1ccc(Cl)cc1 (stereo not drawn) | -4 | nt | nt | -8 | nt | nt | nt | nt
COc1ccc(N2CCN(C(CNC(=O)c3ccc4c(c3)OCO4)c3cccnc3)CC2)cc1 (stereo not drawn) | -9 | 98 | -2 | 4 | 91 | nt | nt | nt
Cc1ccccc1-c1cccc([C@@H]2C[C@H]3C(CN2)CON3C)c1 (stereo partly drawn) | -12 | nt | nt | -14 | nt | nt | nt | nt
Cc1nnc(SCC(=O)NCc2ccco2)[nH]c1=O | -12 | 135* | 7 | -12 | 133* | 104 | 3 | 102
Cc1ccc(NC(=O)C2C3CCC(O3)C2C(=O)O)cc1Cl (stereo not drawn) | 10 | 3.0*[inhibitor] | -61 | -8 | 2.0*[inhibitor] | 100 | -5 | 99
Cc1c(CCOC(=O)C23CC4(C)CC(C)(CC(C)(C4)C2)C3)sc[n+]1CC(=O)c1ccccc1 | 38* | 158* | 23 | -2 | 98 | 154 | 17 | 106
CCOC(=O)c1sc2ccccc2c1NC(=O)c1coc2ccccc2c1=O | -1 | 96 | -1 | -17 | 139* | 101 | -1 | 102
CCOC(=O)c1cc(CC)sc1/N=C/C1=C(O)CC(C)(C)CC1=O | -4 | 109 | 1 | 1 | 136* | 103 | -3 | 100
O=C(OCc1cn([C@H]2C[C@H](c3ccc(Cl)cc3)N(C(=O)C3CCCCC3)C[C@@H]2O)nn1)c1ccccc1 | -20 | nt | nt | -8 | nt | nt | nt | nt
COCC(=O)Nc1nnc(-c2ccc(C(C)(C)C)cc2)s1 | -7 | 118 | 6 | 4 | 144* | 102 | -14 | 98
O=C(/C=C/[C@H]1O[C@@H](n2ccc(=O)[nH]c2=O)[C@H](O)[C@@H]1O)NCCN1CCCC1 | 10 | nt | nt | 12 | nt | nt | nt | nt
CCC1C(=O)N=C(SCC(=O)Nc2ccc(S(N)(=O)=O)cc2)NC1=O (stereo not drawn) | 2 | 122 | 1 | 9 | 138* | 100 | -3 | 98
CN(C)CCCN(C(=O)c1ccc2c(c1)CCCC2)c1nc2cc3c(cc2s1)OCO3 | -9 | 154* | 23 | 3 | 103 | 145 | 25 | 106
N#C/C(=C\C=C\c1ccccc1[N+](=O)[O-])C(=O)NC1CCCCC1 | -2 | 94 | -1 | 16 | 99 | nt | nt | nt
COc1cccc2cc(C(=O)NCC3CCCO3)c(=O)oc12 (stereo not drawn) | 16 | nt | nt | 10 | nt | nt | nt | nt
O=C(Cn1cccc1C(=O)c1ccccc1)NCCCN1CCOCC1 | -3 | 94 | -5 | 16 | 95 | nt | nt | nt
